Data published in PubChem BioAssay (NCATS).
Records with an inconclusive call do not appear. Entries that show only a call come without a potency. Calls of active or inactive are those of the source. Calls follow the shape of the dose curve; as a rule, active = well fitted curve in the direction sought with a large enough effect; inconclusive = small, poorly fitted or top-dose-only effect, or another doubt; inactive = no such curve, though single readings can be large; an effect the other way counts as inactive or inconclusive.

How the values were obtained:
[1] = biological target: Cellular tumor antigen p53 (Homo sapiens) (UniProt P04637); assay: Primary qHTS for small molecule compounds that upregulate eGFP-tagged delta133p53alpha (in N-terminal) cells. (AID 2060322); details: NCI-H358 eGFP-delta133p53alpha fluorescence, 24 h; activation: hits give high values; also: nearly all actives have a fitted effect of over 75% in size; also: potency is read from the fitted curve at half-maximal effect
Procedure, shortened: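 NCI-H358 cells pre-induced 24 h with 10 ng/ml doxycycline to express N-terminal eGFP-delta133p53alpha, then dosed 24 h at 37C without doxycycline; fixed, Hoechst-stained, GFP intensity by laser scanning cytometry, normalized to DMSO (0%) and 57.5 uM 5-azacytidine (100%).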

[2] = biological target: Aldehyde dehydrogenase, mitochondrial (Homo sapiens) (UniProt P05091); assay: qHTS for Inhibitors of the Aldehyde Dehydrogenase Family (ALDH2) Primary screen (AID 2061308); details: ALDH2 enzyme inhibition qHTS, 1536-well; series mostly up to 56 µM; also: nearly all actives have a fitted effect of over 55% in size
[3] = biological target: Retinaldehyde dehydrogenase 3 (Homo sapiens) (UniProt P47895); assay: qHTS for Inhibitors of the Aldehyde Dehydrogenase Family (ALDH1A3) Primary screen (AID 2061315); details: ALDH inhibition qHTS; series mostly up to 56 µM

Sequence of Cellular tumor antigen p53 (Homo sapiens) (P04637 whole entry, looked up): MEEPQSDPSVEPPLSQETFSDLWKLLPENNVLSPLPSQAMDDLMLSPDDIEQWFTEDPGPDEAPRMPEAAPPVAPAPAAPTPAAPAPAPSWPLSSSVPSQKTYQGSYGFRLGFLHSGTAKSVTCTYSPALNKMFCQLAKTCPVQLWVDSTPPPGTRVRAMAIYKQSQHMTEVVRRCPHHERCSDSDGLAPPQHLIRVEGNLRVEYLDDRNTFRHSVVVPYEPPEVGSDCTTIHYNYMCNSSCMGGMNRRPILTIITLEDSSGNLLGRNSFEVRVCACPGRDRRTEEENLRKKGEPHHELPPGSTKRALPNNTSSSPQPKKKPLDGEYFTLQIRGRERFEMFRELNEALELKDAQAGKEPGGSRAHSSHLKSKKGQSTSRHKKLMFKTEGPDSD

| SMILES | activation [1] | Potency [2] | Potency [3] | activity change, negative = inhibition [2] | activity change, negative = inhibition [3] | Potency [1] |
| --- | --- | --- | --- | --- | --- | --- |
| CC12CC34C=CC(=O)C(C)(CCC(=O)O)C3C(CC1C4)O2 (stereo unspecified) | 23.7% (inactive) | inactive | inactive |  |  |  |
| C/C=C(/C)C(=O)OC1C(OC(C)=O)C23C(O)OC4(CCC5C6(C)CCC(OC7OC(C(=O)O)C(O)C(OC8OC(CO)C(O)C(O)C8OC8OC(C)C(O)C(O)C8OC8OCC(O)C(O)C8O)C7OC7OC(CO)C(O)C(O)C7O)C(C)(C)C6CCC5(C)C4(C)CC2OC(C)=O)C3CC1(C)C (stereo unspecified) | -7.63% (inactive) |  |  | 23.8% [at 11.2 µM] (inactive) | 2.15% [at 11.2 µM] (inactive) |  |
| C=C(C)[C@@H]1CC[C@]2(C(=O)O)CC[C@]3(C)[C@H](CCC4[C@@]5(C)CCC(=O)C(C)(C)C5C(O)C[C@]43C)C12 (stereo partly specified) | 13% (inactive) | inactive | inactive |  |  |  |
| COc1cc(O)cc(OC2OC(CO)C(O)C(O)C2O)c1 (stereo unspecified) | 21.4% (inactive) | inactive | inactive |  |  |  |
| Cc1ncc([N+](=O)[O-])n1CC(O)CN1CCOCC1 (stereo unspecified) | -11% (inactive) | inactive | inactive |  |  |  |
| Nc1nc2c(nc(Br)n2[C@@H]2O[C@@H]3COP(=O)(O)O[C@H]3[C@H]2O)c(=O)[nH]1 | -14.3% (inactive) | inactive | inactive |  |  |  |
| CN(CC1(C)CCCO1)S(=O)(=O)c1ccc(Cl)c(S(N)(=O)=O)c1 (stereo unspecified) | -1.69% (inactive) | inactive | inactive |  |  |  |
| C=C1Cc2c(Cl)cc3[nH]c4c5c3c2[C@@]2(O)[C@@H]1C[C@@H]2C(C)(C)O[C@H]5C1CC[C@@]2(O)[C@@]35O[C@@H]3[C@H]3OC(C)(C)[C@H]3O[C@H]5CC[C@]2(C)[C@@]41C (stereo partly specified) | -14.5% (inactive) | inactive | inactive |  |  |  |
| COc1ccc(-n2c(=O)[nH]c3cc(C(=O)NCc4ccc(Cl)cc4)sc3c2=O)nc1OC | -16.1% (inactive) | inactive | inactive |  |  |  |
| CC/C=C\CC1C(=O)C=CC1(CCCCCCCC(=O)O)OC(C)=O (stereo unspecified) | -22.9% (inactive) | inactive | inactive |  |  |  |
| COC(=O)C1=CO[C@@H](O[C@@H]2O[C@H](CO)[C@@H](O)[C@H](O)[C@H]2O)[C@@H]2C(CO)=CC[C@]12O | 1.79% (inactive) | inactive | inactive |  |  |  |
| COC1CC(=O)C23C(=O)NC(CC(C)C)C2C(C)C(C)=CC3/C=C(\C)CCC(O)C1O (stereo unspecified) | 23.7% (inactive) | inactive | inactive |  |  |  |
| Cc1ccc2c(Nc3ccc(Cl)cc3)nccc2c1Nc1ncccc1-c1ncnc2nc[nH]c12 |  | inactive | inactive |  |  | 9.53 µM (active) |
| Nc1nc(Nc2ccc(S(N)(=O)=O)cc2)n(C(=S)Nc2c(F)cccc2F)n1 |  | inactive | inactive |  |  | 2.13 µM (active) |
| CC1(C=O)CC[C@]2(C(=O)O[C@@H]3O[C@H](CO)[C@@H](O)[C@H](O)[C@H]3O)CC[C@]3(C)C(=CCC4[C@@]5(C)C[C@H](O)[C@H](O[C@@H]6OC[C@@H](O)[C@H](O)[C@H]6O)[C@@](C)(CO)C5CC[C@]43C)C2C1 (stereo partly specified) | 6.87% (inactive) | inactive | inactive |  |  |  |
| COC(=O)[C@@]1(C)CC[C@]2(C(=O)O[C@@H]3O[C@H](CO)[C@@H](O)[C@H](O)[C@H]3O)CC[C@]3(C)C(=CCC4[C@@]5(C)CC[C@H](O[C@@H]6O[C@H](C(=O)O)[C@@H](O)[C@H](O)[C@H]6O)C(C)(C)C5CC[C@]43C)[C@@H]2C1 (stereo partly specified) | -16.8% (inactive) | inactive | inactive |  |  |  |
| Fc1cccc(CN(C2=NCCN2)c2c(Cl)cccc2Cl)c1 | -15% (inactive) | inactive | inactive |  |  |  |
| CC(O)CCc1ccc(O[C@@H]2O[C@H](CO)[C@@H](O)[C@H](O)[C@H]2O)cc1 (stereo partly specified) | -10.7% (inactive) | inactive | inactive |  |  |  |
| C[C@@H]1CC[C@]2(C(=O)O)CC[C@]3(C)C(=CCC4[C@@]5(C)CC[C@H](O)C(C)(C)C5C(O)C[C@]43C)[C@@H]2[C@]1(C)O (stereo partly specified) | 0.893% (inactive) | inactive | inactive |  |  |  |
| C=CC(C)(O)CC/C=C(\C)C(=O)OC1CC2(C(=O)O)CCC3(C)C(=CCC4C5(C)CCC(OC6OC(COC7OCC(O)C(O)C7O)C(O)C(OC7OCC(O)C(O)C7O)C6OC6OC(CO)C(O)C(O)C6OC6OCC(O)C(O)C6O)C(C)(C)C5CCC43C)C2CC1(C)C (stereo unspecified) | -7.14% (inactive) |  |  | 3.26% [at 11.2 µM] (inactive) | -4.78% [at 11.2 µM] (inactive) |  |
| CC(C)[C@@](O)(c1ccc2cc(OC(F)F)c(OC(F)F)cc2c1)c1cn[nH]n1 | -0.333% (inactive) | inactive | inactive |  |  |  |
| Cc1cc(-c2ncc(-c3cccnc3)cc2/C=C/c2ccccc2)cnc1-c1cccnc1 | 15.7% (inactive) | inactive | inactive |  |  |  |
| CN(C)CC1CCOC1(c1ccccc1)c1ccccc1 (stereo unspecified) | -7% (inactive) | inactive | inactive |  |  |  |
| C=C1CC/C=C(/CO)C(=O)C[C@@H]2[C@@H]1C[C@@]2(C)COC(C)=O | 11.5% (inactive) | inactive | inactive |  |  |  |

| SMILES | activation [1] | Potency [2] | Potency [3] | activity change, negative = inhibition [2] | activity change, negative = inhibition [3] | Potency [1] |
| --- | --- | --- | --- | --- | --- | --- |
| C=C1CC[C@@]2(OC1)O[C@H]1CC3[C@@H]4CC=C5C[C@@H](O)C[C@@H](O[C@@H]6OC[C@H](O)[C@H](O)[C@H]6O[C@@H]6O[C@@H](C)[C@H](O)[C@@H](O)[C@H]6O)[C@]5(C)C4CC[C@]3(C)[C@H]1[C@@H]2C (stereo partly specified) | -26% (inactive) | inactive | inactive |  |  |  |
| CC(=O)OC(C)(C)/C=C/C(=O)[C@](C)(O)[C@H]1C(O)C[C@@]2(C)[C@@H]3CC=C4[C@@H](C=C(O[C@@H]5O[C@H](CO)[C@@H](O)[C@H](O)[C@H]5O)C(=O)C4(C)C)[C@]3(C)C(=O)C[C@]12C (stereo partly specified) | 22.3% (inactive) | inactive | inactive |  |  |  |
| C=C1CC(=O)C2OC2(C)CC2OC(=O)C(=C)C2C(O)C1OC(=O)/C(C)=C\C (stereo unspecified) |  | inactive | inactive |  |  | 16.6 µM (active) |
| CC(=O)OCCC(C)CCC1C(C)(O)CCC2C(C)(C)CCCC21C (stereo unspecified) | 6.87% (inactive) | inactive | inactive |  |  |  |
| COc1cc(C#N)ccc1S(=O)(=O)Nc1ccc2c(c1)cc(C)c(=O)n2C | -7% (inactive) | inactive | inactive |  |  |  |
| CC(=O)OC[C@]12[C@H](OC(C)=O)[C@H](OC(=O)c3ccccc3)[C@@H]3[C@@H](OC(C)=O)[C@]1(OC3(C)C)[C@H](C)C[C@H](OC(C)=O)[C@@H]2OC(=O)c1ccccc1 | 3.05% (inactive) | inactive | inactive |  |  |  |
| CC#CCn1c(N2CCCC(N)C2)nc2c1c(=O)n(Cc1nc(C)c3ccccc3n1)c(=O)n2C (stereo unspecified) | 5.67% (inactive) | inactive | inactive |  |  |  |
| COc1cc(O)cc(/C=C/c2ccc(O[C@@H]3O[C@H](CO)[C@@H](O)[C@H](O)[C@H]3O)cc2)c1 | -11.6% (inactive) | inactive | inactive |  |  |  |
| COC(=O)/C=C/C12COC(C)(C)C1C(O)C(OC(C)=O)C1(C)C2CCC2(C)C(c3ccoc3)OC(=O)C3OC321 (stereo unspecified) | 11.5% (inactive) | inactive | inactive |  |  |  |
| CC(C)=CCCC1(C)C=Cc2c(c(C)cc3c2[nH]c2ccccc23)O1 (stereo unspecified) | 2.29% (inactive) | inactive | inactive |  |  |  |
| O=C(O)Cc1cn([C@@H]2OC[C@@H](O[C@@H]3O[C@H](CO)[C@@H](O)[C@H](O)[C@H]3O)[C@H](O)[C@H]2O[C@@H]2O[C@H](CO)[C@@H](O)[C@H](O)[C@H]2O)c2ccccc12 | -7.63% (inactive) | inactive | inactive |  |  |  |
| CC1CCC2(C)CCC3(C)C(=CCC4C5(C)CCC(O)C(C)(C(=O)O)C5CCC43C)C2C1C (stereo unspecified) | 19.6% (inactive) | inactive | inactive |  |  |  |
| CC1=C2C(=O)C=C(CO)C2C2OC(=O)C(CS(=O)(=O)O)C2C(OC(=O)Cc2ccc(O)cc2)C1 (stereo unspecified) | -22.1% (inactive) | inactive | inactive |  |  |  |
| C=C1C(=O)O[C@@H]2CC(C)=C([C@@H](C)CCCO)[C@@H](OC(=O)C(C)C)[C@H]12 | 14.3% (inactive) | inactive | inactive |  |  |  |
| CC1CCN(C(=O)CC#N)CC1N(C)c1ncnc2[nH]ccc12 (stereo unspecified) | 1.79% (inactive) | inactive | inactive |  |  |  |
| CC(C)CC(=O)O[C@@H]1O[C@H](CO)[C@@H](O[C@H]2O[C@H](C)[C@@H](N[C@H]3C=C(CO)[C@@H](O[C@H]4O[C@H](CO)[C@@H](O[C@H]5O[C@H](CO)[C@@H](O[C@H]6O[C@H](CO)[C@@H](O)[C@H](O)[C@H]6O)[C@H](O)[C@H]5O)[C@H](O)[C@H]4O)[C@H](O)[C@H]3O)[C@H](O)[C@H]2O)[C@H](O)[C@H]1O | -13.7% (inactive) | inactive | inactive |  |  |  |
| O=C(Nc1nnc(-c2ccc3c(c2)OCCO3)o1)C1CCCCC1 | -8.33% (inactive) | inactive | inactive |  |  |  |
| COc1cc2ncnc(Nc3cccc(I)c3)c2cc1OC |  | inactive | inactive |  |  | 12 µM (active) |
| C=C1CC[C@@]2(OC1)O[C@H]1CC3[C@@H]4CC=C5C[C@H](O[C@H]6OC[C@@H](O)C(O)[C@@H]6O[C@@H]6O[C@@H](C)[C@H](O)[C@@H](O[C@@H]7O[C@H](CO)[C@@H](O)[C@H](O)[C@H]7O)[C@H]6O)C[C@@H](O)[C@]5(C)C4CC[C@]3(C)[C@H]1[C@@H]2C (stereo partly specified) | -6.25% (inactive) | inactive | inactive |  |  |  |
| CC1(c2nc3c(C(N)=O)cccc3[nH]2)CCCN1 (stereo unspecified) | -1.43% (inactive) | inactive | inactive |  |  |  |
| COC(=O)C1=COC(O[C@@H]2O[C@H](CO)[C@@H](O)[C@H](O)[C@H]2O)[C@H]2[C@@H]1[C@H](OC(=O)CCc1ccc(O)cc1)C[C@]2(C)O (stereo partly specified) | 21.4% (inactive) | inactive | inactive |  |  |  |
| CC1=CC(=O)CC(C)(C)[C@H]1/C=C/C(CO)O[C@@H]1O[C@H](CO)[C@@H](O)[C@H](O)[C@H]1O (stereo partly specified) | 9.16% (inactive) | inactive | inactive |  |  |  |
| COC(=O)C1(C)CCCC2(C)c3ccc(C(C)C)cc3C(O)C(O)C12 (stereo unspecified) | -14.3% (inactive) | inactive | inactive |  |  |  |
